{
  "source": "the supplement of paper PMC5940239",
  "note": "Values without a mark were called inactive.",
  "data": [
    {"system": "Madurella mycetomatis MM55", "assay": "percent growth relative to solvent control; higher = less inhibition, active = 20 or less", "conditions": "100 µM; 7 days", "units": {"percent growth": "%"}, "values": [
      {"smiles": "CN(C)CCNC(=O)N1CCCN(c2ncnc3cc(-c4ccccc4)sc23)CC1", "percent growth": 64.5},
      {"smiles": "COC(=O)c1cccc2oc(-c3cccc(OC)c3NC(=O)c3cc(-c4ccccc4)on3)nc12", "percent growth": 123},
      {"smiles": "CC(=O)NCC1CN(c2ccc(-c3ccc(CNCc4cn[nH]n4)cc3)c(F)c2)C(=O)O1", "note": "(stereo not given)", "percent growth": 125},
      {"smiles": "O=C(NCCc1ccn(-c2ccccc2)n1)C1CCCCC1", "percent growth": 49.1},
      {"smiles": "Cc1cc(C)n2nc(C(=O)Nc3cc(C(F)(F)F)ccc3N3CCOCC3)nc2n1", "percent growth": 162},
      {"smiles": "COc1ccc(-c2cncc3ccc(C(=O)NCCCn4ccnc4)nc23)cc1", "percent growth": 109},
      {"smiles": "CCC(Sc1nc2ccccc2o1)C(=O)Nc1nnc(C)s1", "note": "(stereo not given)", "percent growth": 40.9},
      {"smiles": "O=C(OCc1ccccc1)N1CCC(c2cc(-c3ccncc3)c(-c3ccc(F)cc3)[nH]2)CC1", "percent growth": 117},
      {"smiles": "COc1ccc(S(=O)(=O)Nc2ccc(CN3CCN(C(=O)c4cccc(C#N)c4)CC3)cc2)cc1", "percent growth": 113},
      {"smiles": "CNc1snc(C)c1C(=O)NCCOc1ccc(OC)cc1", "percent growth": 92.2},
      {"smiles": "c1cc(C2=NCCN2)cc(-c2cc(-c3ccc(C4=NCCN4)cc3)no2)c1", "percent growth": 73.8},
      {"smiles": "Cc1ccc2oc(-c3cc(NC(=O)Cc4ccccc4)ccc3Cl)nc2c1", "percent growth": 96},
      {"smiles": "O=C(NCCN1CCCC1)c1cc(NCCN2CCOCC2)nc2ccc(Cl)cc12", "percent growth": 85.5},
      {"smiles": "CC1(C)Cc2c(c(N3CCOCC3)nc3snc(Br)c23)CO1", "percent growth": 78.9},
      {"smiles": "O=C(Nc1nnc(S)s1)c1cc(Br)ccc1Cl", "percent growth": 97}
    ]}
  ]
}
